Screening data as filed in PubChem BioAssay.
Compounds with a hit are over-represented: about 12% of the library has one in this group of screens.
Shiga inhibitor = inhibitors of Shiga toxin in Vero cells. inhibition, % at 38.7 µM. 9.2% of 290,000 active. AID 2315. Vero cells, Shiga toxin protein synthesis inhibition reporter; in the data active = inhibition mostly above about 28%, no sharp cut-off; inactive = mostly below about 43%; also: 0% is about no effect
Cycloheximide cs = counter-screen for Shiga toxin inhibitors: cycloheximide protein synthesis inhibition | cell reporter, cycloheximide protein synthesis inhibition counterscreen | max response, % | 12% of 300,000 active; in the data active = max response mostly above about 13%, no sharp cut-off; inactive = mostly below about 14%; also: read at 38.3 µM for the half of the compounds with a filed dose; 0% is about no effect
MARV entry inh = inhibitors of Marburg virus binding or cell entry. Marburg virus pseudotyped entry inhibition, cell reporter. Potency, µM (doses to about 37.8 µM), inactives show at the highest dose activity change, negative = inhibition, actives largely listed as inhibitors. 1.8% of 300,000 active. AID 540276; calls by dose curve; tested in HEK293 cells; also: potency is read from the fitted curve at half-maximal effect; % is scaled to controls: 0 for no effect and ±100 for the full control effect
LASV entry inh = inhibitors of Lassa virus binding or cell entry | AID 540256 | 1.2% of 300,000 active | Lassa virus pseudotype entry inhibition, cell reporter | Potency, µM (series often up to 37.9 µM), for the others: at the highest dose activity change, negative = inhibition, usual class: inhibitors; calls by dose curve; tested in HEK293 cells; also: potency is read from the fitted curve at half-maximal effect; % is scaled to controls: 0 for no effect and ±100 for the full control effect; nearly all actives have a fitted effect of over 50% in size
* = called active by the depositor; ? = inconclusive; nt = not tested or not shown; [ ] = another dose, or the depositor's remark.

SMILES | Shiga inhibitor | Cycloheximide cs | MARV entry inh | LASV entry inh
CCC(=O)Nc1ccc(Nc2ccccc2)cc1 | 34* | 16* | 6% | -3%
Cc1cc(=O)oc(C)c1C(=O)OC(C(=O)c1ccccc1)c1ccccc1 (stereo not drawn) | -2 | 0 | -4% | 6%
O=C(NCc1ccncc1)C1CCN(S(=O)(=O)c2ccc(Cl)c(C(F)(F)F)c2)CC1 | nt | nt | 7% | -3%
OCCCNC(=S)Nc1ccc(Oc2ccccc2)cc1 | 24 | 0 | 17%[46.1 µM] | 6%
CC(=O)N(CCC1(C(C)C)CCOC(C)(C)C1)C(C)c1cccs1 (stereo not drawn) | -4 | 9 | -22%[46.1 µM] | ?
Cc1ccc(C)c(OCC(=O)NC2CCCCCC2)c1 | 11 | 27* | ? | 1%
COc1ccc(-c2c(NC(=O)c3ccco3)oc3c(C)cccc3c2=O)cc1 | -3 | 9 | -1%[46.1 µM] | -17%[46.1 µM]
O=C(Cn1cnc2scc(-c3ccc(Br)cc3)c2c1=O)N1CCOCC1 | -10 | -2 | nt | nt
CCC(=O)N1c2ccccc2CC1C(=O)NCCc1ccccc1Cl (stereo not drawn) | nt | nt | nt | 3%[46.1 µM]
COc1cc(-c2nnc(NC(=O)CS(=O)(=O)c3ccc(C)cc3)o2)cc(OC)c1OC | nt | nt | -2% | 1%
Cn1ncc(Br)c1C(=O)OCC(=O)Nc1nc(-c2ccccc2)cs1 | 31* | 19* | 11% | 5%
O=C(CSc1ccccc1)Nc1nnc(COc2ccc(Cl)cc2)s1 | 61* | 65* | 1% | ?
CN[C@H](CC(C)C)C(=O)N[C@H]1C(=O)N[C@@H](CC(N)=O)C(=O)N[C@@H]2C(=O)N[C@H]3C(=O)N[C@H](C(=O)N[C@H](C(=O)O)c4cc(O)cc(O)c4-c4cc3ccc4O)[C@H](O)c3ccc(c(Cl)c3)Oc3cc2cc(c3O[C@@H]2O[C@H](CO)[C@@H](O)[C@H](O)[C@@H]2O[C@H]2C[C@](C)(N)[C@H](O)[C@H](C)O2)Oc2ccc(cc2Cl)[C@H]1O | nt | nt | -11% | 43%
O=C(NCCc1cccs1)C1CC(c2cccc(F)c2)=NO1 (stereo not drawn) | 5 | 5 | nt | nt
CC1CCC(NS(=O)(=O)c2ccc(Cl)nc2)CC1 (stereo not drawn) | nt | nt | 7% | 3%
CC1CCN(C(=O)C2CC(c3ccc(F)cc3)=NO2)CC1 (stereo not drawn) | 98* | 36* | ? | 12%
C/C(CC(C)C)=N\NC(=O)Nc1ccccc1 | 42* | 42* | 19% | 21%
O=C(NCc1ccncc1)Nc1cccc(Cl)c1 | 13 | 16* | 9%[46.1 µM] | 30%
O=C(O)c1ccc(/C=C/c2nc3ccccc3c(=O)[nH]2)cc1 | -2 | 4 | nt | nt
CC(C)C[C@H](NC(=O)[C@@H]1CCCN1C(=O)[C@H](CO)NC(=O)[C@H](Cc1ccccc1)NC(=O)CNC(=O)[C@@H]1CCCN1C(=O)[C@@H]1CCCN1C(=O)[C@@H](N)CCCN=C(N)N)C(=O)O | -3 | -6 | nt | nt
O=C(Nc1ccccc1)C(=O)c1c[nH]c2ccccc12 | 67* | 31* | ? | ?
Oc1ccc(/C=N\Nc2cc(N3CCOCC3)nc(N3CCOCC3)n2)c(O)c1 | 12 | 1 | ? | ?
O=C(CCN1C(=O)C2CCCCC2C1=O)Nc1ccc(F)c(F)c1F (stereo not drawn) | 7 | -3 | 6%[46.1 µM] | 9%
CC(C(=O)Nc1ccc(F)c(Cl)c1)N1Cc2ccccc2C1=O (stereo not drawn) | nt | nt | nt | 7%[46.1 µM]
O=C(Cc1cccs1)NCCSc1c(-c2ccc(Cl)cc2)[nH]c2ccccc12 | -2 | -2 | ? | 16µM*
SMILES | Shiga inhibitor | Cycloheximide cs | MARV entry inh | LASV entry inh
COc1ccc(CCn2c(=O)c3cccnc3n(CC(=O)Nc3ccc(C)c(F)c3)c2=O)cc1OC | nt | nt | 0%[46.1 µM] | nt
O=C(N/N=C/c1ccc(Br)s1)Nc1ccccc1 | 53 | 46* | nt | nt
O=S(=O)(Oc1ccc(Cl)cc1)c1ccccc1 | 21* | 21* | nt | nt
COc1ccccc1OCc1ccc(C(=O)OCC2CCCO2)o1 (stereo not drawn) | 23 | 41* | 2% | 10%
O=C(COC(=O)CCc1nc2ccccc2s1)Nc1nc(-c2ccccc2)cs1 | 47* | 18* | 10% | 16%
CCOc1ccccc1NC(=S)N1CCC(c2nc3ccccc3o2)CC1 | -8 | -3 | 5% | -2%
Cc1ccc(-c2nc(CS(=O)(=O)CC(=O)NCCN3CCCC3)c(C)o2)cc1 | -13 | -4 | ? | ?
O=C1CCC=C1C(O)CCc1ccccc1 (stereo not drawn) | nt | nt | 34%[14.2 µM] | nt
CCCCNC(=O)c1ccc(N2CCOCC2)c(NS(=O)(=O)c2ccc(OC)cc2)c1 | 9 | -4 | -15% | -13%
CSc1nc2ccc(NC(=O)c3ccc(=O)n(C)n3)cc2s1 | 42* | 19* | 2%[46.1 µM] | 2%
N#C/C(=C/c1ccco1)c1nc2ccccc2s1 | 119* | 94* | ? | ?
COCC(=O)N1CCCC(C(=O)c2ccc(-c3ccccc3)cc2)C1 (stereo not drawn) | 12 | 11* | nt | nt
O=[N+]([O-])c1ccccc1/C=N/N1CCN(c2ccccn2)CC1 | 47* | 37* | ? | ?
COc1ccc(Nc2ncccc2C(=O)O)cc1 | 112* | 47* | 15% | ?
Cc1cc(C(=O)CN2C(=O)C(=O)N(CC(C)C)C2=O)c(C)n1-c1ccccc1F | 61 | 17* | 3%[46.1 µM] | ?
C/C=C1/C2C=C(C)CC1(N)c1ccc(=O)[nH]c1C2 (stereo not drawn) | -3 | 4 | nt | nt
CC(C)C(C(=O)O)N1C(=O)/C(=C/c2ccc(Br)cc2)SC1=S (stereo not drawn) | 21* | 27* | nt | nt
COc1cc(C)ccc1OCCCCOc1ccccc1C(C)=O | 22 | 12 | ? | -15%
Nc1cccc2c1C(=O)N(C(=O)/C=C/c1cccc(F)c1)C2=O | 140* | 34* | ? | ?
COc1ccc(C(=O)CC(=O)c2ccc(OC)cc2)cc1 | 33 | 26* | 23% | 2%
Cc1cc(N2C(=O)Cc3ccccc3C2=O)ccc1C(C)C | 27 | 19* | ? | -3%
COc1ccc(N2C(=O)c3ccccc3NC2c2cccnc2)cc1 (stereo not drawn) | 25 | 8 | ? | ?
COc1ccc(OC(C)C(=O)NC2CCCCCC2)cc1 (stereo not drawn) | nt | nt | -13%[46.1 µM] | -15%[46.1 µM]
O=C(CSc1nc2ccccc2o1)c1ccc2c(c1)OCCO2 | 98* | 40* | 22%[46.1 µM] | 9%
Cc1ccc(OC(C)C(=O)N2CCN(CCc3ccncc3)CC2)cc1C (stereo not drawn) | nt | nt | 4%[46.1 µM] | -9%[46.1 µM]
SMILES | Shiga inhibitor | Cycloheximide cs | MARV entry inh | LASV entry inh
COc1ccc(NC(=O)c2c(N)no[n+]2[O-])cc1 | 48 | 16* | -24%[46.1 µM] | ?
COC(=O)c1ccc(NC(=O)c2ccc(OC(C)=O)c(OC)c2)cc1 | 48* | 33* | 1%[46.1 µM] | 10%[46.1 µM]
O=C(Nc1ccc(F)cc1)c1ccc(Cn2cnnn2)cc1 | 32 | 16* | -2%[46.1 µM] | nt
O=C(Cc1c(F)cccc1Cl)Nc1nc2ccccc2s1 | 113* | 38* | nt | nt
CCOc1ccc(C(=O)N2CCN(c3ccccc3)CC2)cc1 | 30* | 11 | ? | 4%
CCC1CCCCN1Cc1nc2ccccc2c(=O)n1CC(C)=O (stereo not drawn) | 75* | 34* | nt | nt
COCCCNC(=S)NCCc1ccc(F)cc1 | 45* | 26 | nt | nt
Ic1ccccc1CNC1C2CCN(CC2)C1C(c1ccccc1)c1ccccc1 (stereo not drawn) | nt | nt | 4.6µM* | 6.5µM*
Clc1ccc(CNc2ncnc3[nH]ncc23)cc1Cl | nt | nt | 4µM* | 7.1µM*
Cc1ccc(N=c2sc(C)c(C)n2C)cc1 | 80* | 70* | ? | ?
CC(=O)[C@H]1CC[C@H]2C3CC[C@H]4C[C@](C)(O)CC[C@]4(C)C3CC[C@]12C (stereo partly drawn) | -3 | -4 | nt | nt
CCCCCCCCN=C(N)c1ccc(C(=O)OCC2CCCCC2)cc1 | -18 | -18 | nt | nt
COc1ccc2[nH]cc(CCNS(=O)(=O)c3ccc(C)cc3)c2c1 | 8 | -1 | -4%[46.1 µM] | ?
